Bioassay records: PubChem BioAssay, National Center for Advancing Translational Sciences (NCATS)
MCF10A rerep: inducers of DNA re-replication in MCF 10A breast cells; actives 2.9% (n = 350,000); MCF 10A DNA re-replication, Hoechst nuclear intensity, 48 h; AID 624296; Potency, µM (doses to about 46.1 µM), inactives show at the top dose activity, positive = re-replication, usual class: activators; also: % of control where 0% means no effect; nearly all actives have a fitted effect of over 50% in size
Integrin act MD: activates integrin-mediated alleviation for muscular dystrophy; alpha7betagal myoblasts, beta-gal FDG fluorescence, 48 h; Potency, µM (highest dose often 38.3 µM), for inactives: top-dose activation, hits mostly activators; actives 0.064% (n = 350,000);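 also: 100% = response of the positive control SU9516; nearly all actives have a fitted effect of over 60% in size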
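alpha7betagal+/- myoblasts (passage 13, 250/well) treated 48 h at 37C with compounds at 1:260 dilution of DMSO stock. Lysed, then beta-galactosidase activity read as FDG fluorescence (ex 480/em 540) after 30 min, with pre-read for autofluorescence.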
Mito fusion act: mitochondrial division inhibition or fusion activation | S. cerevisiae fusion-defective mutant growth rescue, CellTiterGlo 48 h | AID 485298 | actives 0.23% (n = 320,000) | Potency, µM (doses to about 46.1 µM), for the others: top-dose growth rescue (activation), usual class: activators; also: % of control where 0% means no effect; nearly all actives have a fitted effect of over 45% in size
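Luminescent cell viability in 1536-well qHTS format served as the measure of rescued growth in ts fusion-mutant S. cerevisiae cultured on non-fermentable YPEG for 48 hours at 37C.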
SW480 rereplic: induces DNA re-replication in SW480 colon adenocarcinoma cells. SW480 DNA re-replication, Hoechst DNA content imaging, 48 h. Potency, µM (titrated, usually from 46.1 µM), inactives show at the highest dose re-replication activation, actives largely listed as activators. actives 1.8% (n = 340,000). AID 624297; also: % of control where 0% means no effect; nearly all actives have a fitted effect of over 55% in size
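Quantitative HTS format with DMSO vehicle controls; 48 hr drug incubation at 37 C, then 40 min Hoechst staining and scanning imager measurement at 405 nm excitation.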
A-T KAP1 phos: candidate therapy for ataxia-telangiectasia | F2112 A-T fibroblasts, KAP-1 phosphorylation AlphaLISA; neocarzinostatin DNA damage 30 min before lysis | Potency, µM (series often up to 57.5 µM), inactives show at the highest dose activation, most hits filed as activators | actives 0.19% (n = 320,000); also: % of control where 0% means no effect; nearly all actives have a fitted effect of over 45% in size
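hTERT-immortalized A-T patient fibroblasts (F2112), 500 cells/well in OPTI-MEM, 1% FBS, got compounds for 60 min, then NCS for 30 min at 37C. Lysates were then assayed for phospho-KAP-1 by AlphaLISA (anti-pKAP1 donor, anti-KAP1 acceptor beads), 6 hr at 25C.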
* marks the source's active call; other numbers are inactive results; ? = inconclusive; · = not tested or not shown; ! = not active in a repeat; [ ] = dose if it differs, or a comment. Most compounds without a hit are left out; they make up all but 4.2% or so of the library. Calls follow the shape of the dose curve; as a rule, active = well fitted activation curve with a large enough effect; inconclusive = small, poorly fitted or top-dose-only effect; inactive = no such curve, though single readings can be large or run the other way. Potency is read from the fitted curve at half-maximal effect.

SMILES	MCF10A rerep	Integrin act MD	Mito fusion act	SW480 rereplic	A-T KAP1 phos
COCc1cc(C)nc2sc(C(=O)Nc3ccc(OC)cc3)c(N)c12	?	15%	5%	?	-1%
CCc1nc2ccccc2c(C(=O)OCC(=O)C(C)(C)C)c1C	18%	16%	-4%	-1%	3%
Cc1noc(C)c1CSc1ccccc1C(=O)N(C)CC(=O)Nc1cccc(F)c1	-43%	9%	3%	-92%	6%
Cc1cc(=O)cc(C)n1-c1ccccc1Br	-4%	8%	1%	-1%	-4%
O=C1C(=O)c2ccccc2C(O)=C1C1CCC(c2ccc(Cl)cc2)CC1 (stereo not drawn)	0.033µM*	·	-8%	3%	-13%
Cc1ccc(-c2ccc(/C=N/NC(N)=S)o2)cc1	?	-8%	-2%	-14%	-3%
CCOc1cc(-c2sc(Nc3ccccc3)n[n+]2-c2ccc(F)cc2)ccc1OC	-9%	6%	1%	10%	1%
Cc1cccc(-n2nnnc2SCC(=O)NCC2CCCO2)c1 (stereo not drawn)	-1%	10%	18µM*	-2%	25%
COc1cc(/C=N/NC(=O)c2cc(-c3ccccc3)nc3ccccc23)ccc1O	16%	23%	-27%	0%	-6%
COc1cccc(CN(C)CC(=O)Nc2cc3oc4ccccc4c3cc2OC)c1	2%	-13%	5%	7%	·
Oc1nc(Nc2cccc(Cl)c2)sc1/C=C1\C=Nc2ccccc21	7.3µM*	-19%	-11%	?	-5%
O=C(NCCCN1CCOCC1)c1onc(CSc2ccncc2)c1C(=O)NCCCN1CCOCC1	-4%	5%	·	3%	·
Cc1cc(NC(=O)/C(C#N)=C/c2ccc(-c3ccc(SC(F)F)cc3)o2)n(-c2ccccc2)n1	5.8µM*	20%	-1%	?	5%
O=C(O)c1ccccc1-c1ccc(C(F)(F)F)cc1	1%	·	·	-16%	·
CC(C)CNS(=O)(=O)c1ccc(CCC(=O)Nc2cc(Cl)ccc2Oc2ccccc2)cc1	16%	-55%	20%	7.3µM*	2%
CCS(=O)(=O)NCC(c1ccco1)N1CCN(c2ccccc2)CC1 (stereo not drawn)	5%	19%	-5%	2%	3%
Cc1ccc2cccnc2c1NC(=S)NC(=O)c1ccccc1	14%	-47%	-2%	10%	11%
COC(=O)c1ccccc1NC(=O)CN1CCN(c2ccccn2)CC1	-3%	-10%	-4%	2%	3%
COc1cc(/C=C2\C(=N)N3N=CSC3=NC2=O)cc(Br)c1OC(=O)c1ccco1	-2%	3%	14%	-183%	1%
O=C(O)CC(c1ccccc1)N1C(=O)c2ccccc2C1=O (stereo not drawn)	-1%	0%	·	-3%	·
Nc1nn(-c2ccccc2)c(N)c1N=Nc1ccccc1	5.8µM*	-7%	5%	5.2µM*	3%
COc1cc(C(=O)N2CCN(S(=O)(=O)c3ccc(C)cc3C)CC2)ccc1OCC(=O)N1CCOCC1	8%	-5%	-4%	-14%	-5%
Cc1cc(=O)n2c(C(=O)Nc3ccc(C(=O)OC(C)C)cc3)c(C(=O)Nc3ccccc3)sc2n1	16µM*	-63%	-10%	-81%	3%
COc1ccc2c(c1)c(CC(=O)Nc1ccccc1OC)c(C)n2C(=O)c1ccc(Cl)cc1	16µM*	14%	25%	0%	0%
COc1cccc(/C=N/NC(=O)c2c(C)nc3ccc(Cl)cn23)c1O	?	-13%	6%	0.26µM*	-3%
SMILES	MCF10A rerep	Integrin act MD	Mito fusion act	SW480 rereplic	A-T KAP1 phos
Cc1onc(-c2ccccc2Cl)c1C(=O)OCc1cnc(Cl)s1	23µM*	-26%	7%	4%	2%
COCc1cc(C)nc2sc(C(=O)Nc3cccc(OC)c3)c(N)c12	10µM*	0%	3%	18µM*	18%
COc1ccccc1N(C(=O)CCl)c1cn(C(C)=O)c2ccccc12	?	-4%	-5%	?	35%
Cc1ccc(NC(=O)/C=C/c2ccc([N+](=O)[O-])s2)cc1	5.8µM*	-47%	-2%	8.2µM*	-7%
O=C(COC(=O)c1n[nH]c(=O)c2ccccc12)Nc1ccccc1	-6%	8%	-1%	-2%	-2%
C/C=C(\C)C(=O)OC1[C@H](OC(C)=O)C2(CO)C(CC1(C)C)C1=CCC3C4(C)CCC(O[C@@H]5O[C@H](C(=O)O)[C@@H](O[C@@H]6O[C@H](CO)[C@@H](O)[C@H](O)[C@H]6O)[C@H](O)[C@H]5O[C@H]5O[C@H](CO)[C@@H](O)[C@H](O)[C@H]5O)[C@](C)(CO)C4CCC3(C)[C@]1(C)C[C@H]2O (stereo partly drawn)	6.5µM*	-52%	·	2%	·
O=C(CCC(F)(F)F)N1CCCC(CO)(CCc2ccccc2)C1 (stereo not drawn)	0.65µM*	25%	0%	?	2%
CC1(C)CC(=O)C2=C(C1)Oc1nc3ccccc3cc1C2C(C#N)C#N (stereo not drawn)	9.2µM*	-13%	-14%	?	18%
COc1ccc(N2CCN(Cc3nc4scc(-c5ccccc5)c4c(=O)[nH]3)CC2)cc1	23%	11%	3%	-1%	1%
Cc1cc(C)c2c(c1)/C(=N/Nc1ccc(S(N)(=O)=O)cc1[N+](=O)[O-])CCC2	2.3µM*	32%	6%	-7%	-4%
CN(c1ccccc1)S(=O)(=O)c1ccc(NC(=O)c2ccccc2)cc1	17%	17%	22µM*	-7%	-1%
COc1cc(/C=N/NC(N)=O)ccc1OCC(=O)Nc1ccc(C)c(C)c1	6%	9%	-1%	-6%	2%
COc1ccc2c(-c3ccccc3)cc(SCC(N)=O)nc2c1	?	-1%	25%	?	-27%
CCc1cc(=O)[nH]c(SCC(=O)N2CCOCC2)n1	-1%	-5%	4%	-115%	7%
COc1ccccc1OCc1ccc(C(=O)Nc2ccc(C)c(C)c2)o1	·	·	-8%	·	·
N#Cc1cc(C#N)c(SCC(=O)N2CC(=O)Nc3ccccc32)nc1N	6%	11%	-4%	-3%	-9%
CCOC(=O)[C@@H]1[C@H]2COc3cc(OC)ccc3[C@@H]2N2C(=O)N(c3cccc(C)c3)C(=O)[C@]12C	15%	16%	·	9%	2%
COc1ccc(-c2nnc(SCc3ccccc3F)o2)cc1OC	2%	12%	13%	-3%	-7%
Cc1ccc(N=C2NC(=O)/C(=C\c3ccco3)S2)cc1	-5%	0%	21%	·	-18%
COc1ccc(S(=O)(=O)Nc2cc(Sc3ncn[nH]3)c(O)c3ccccc23)cc1	·	·	-16%	·	-7%
Cc1ccc(Cl)cc1N1CCN(C(=O)c2cc3c(=O)[nH]c4ccccc4c3n2C)CC1	18µM*!	22%	-1%	-1%	·
